Measurements taken from the supplement of paper PMC12669032.
Unmarked numbers belong to inactive results.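 Rule for the calls: active = AUC reduced over 20% with Padj below 0.05 in at least 2 of 3 replicates; inactive = otherwise.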

Key:
Experiment in all cases: growth AUC relative to DMSO control (median of replicates) (fraction); higher = more growth (less inhibition), active = hit call of the paper
Details in all cases: 20 µM; 24 h
[1] = test system: Coprococcus comes
Summary of the method: (§1)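 Area under the growth curve was normalised to the plate median of solvent-only wells, except on the industrial chemical plate, where row and column medians were used. Curves came from gut bacterial monocultures grown anaerobically at 37 °C in mGAM with 20 µM compound (1% DMSO), starting at OD600 0.05 and read at OD600 every hour for 24 h. The minimum OD of each curve was set to 0, and values are medians of three biological replicates grown on separate days.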

[2] = test system: Escherichia coli ED1a
Summary of the method: as §1

[3] = test system: Escherichia coli IAI1
Summary of the method: as §1

[4] = test system: Eubacterium rectale
Summary of the method: as §1

[5] = test system: Fusobacterium nucleatum subsp. animalis
Summary of the method: as §1

[6] = test system: Lactobacillus gasseri
Summary of the method: as §1

[7] = test system: Lactobacillus paracasei
Summary of the method: as §1

[8] = test system: Odoribacter splanchnicus
Summary of the method: as §1

[9] = test system: Parabacteroides distasonis
Summary of the method: as §1

[10] = test system: Parabacteroides merdae
Summary of the method: as §1

[11] = test system: Roseburia intestinalis
Summary of the method: as §1

[12] = test system: Streptococcus salivarius
Summary of the method: as §1

| SMILES | growth AUC [1] | growth AUC [2] | growth AUC [3] | growth AUC [4] | growth AUC [5] | growth AUC [6] | growth AUC [7] | growth AUC [8] | growth AUC [9] | growth AUC [10] | growth AUC [11] | growth AUC [12] |
| --- | --- | --- | --- | --- | --- | --- | --- | --- | --- | --- | --- | --- |
| CCN(CC)C(=O)SCc1ccc(Cl)cc1 | 0.966 | 1.01 | 1.01 | 0.921 | 0.957 | 1.08 | 0.879 | 0.937 | 0.943 | 0.972 | 0.983 | 0.986 |
| COP(=O)(OC)O/C(=C/Br)c1ccc(Cl)cc1Cl | 1.01 | 0.981 | 1 | 1 | 1.07 | 0.885 | 1.01 | 1.03 | 0.883 | 0.963 | 1.02 | 1 |
| Nc1ccc(Cl)cc1Cl | 1.03 | 1.01 | 1 | 1.01 | 1.11 | 1.02 | 0.976 | 1.1 | 1.02 | 1.01 | 1.02 | 1.03 |
| CCOP(=O)(NC(C)C)Oc1ccc(S(C)(=O)=O)c(C)c1 (stereo not given) | 1.06 | 1.03 | 1.02 | 1.03 | 1.03 | 0.993 | 1.03 | 1.05 | 1.06 | 1.04 | 1.09 | 0.999 |
| CCOC(=O)C(Cl)Cc1cc(-n2nc(C)n(C(F)F)c2=O)c(F)cc1Cl (stereo not given) | 0.963 | 0.986 | 0.941 | 0.794 | 0.987 | 1.01 | 0.966 | 0.988 | 0.963 | 0.925 | 1.03 | 1.03 |
| COP(=S)(OC)Oc1nc(Cl)c(Cl)cc1Cl | 0.978 | 0.986 | 0.997 | 0.913 | 0.94 | 1.07 | 0.989 | 0.942 | 0.937 | 0.951 | 1 | 1.02 |
| OCC(O)CCl (stereo not given) | 0.999 | 0.947 | 1 | 1 | 0.987 | 0.993 | 0.978 | 1.01 | 1.02 | 0.991 | 1.02 | 1 |
| Cc1cc(C(F)(C(F)(F)F)C(F)(F)F)ccc1NC(=O)c1cccc(I)c1C(=O)NC(C)(C)CS(C)(=O)=O | 1.21 | 1.1 | 1.14 | 1.09 | 1.13 | 3.03 | 1.48 | 0.994 | 0.795 | 0.99 | 1.67 | 0.919 |
| O=P(Oc1ccccc1)(Oc1ccccc1)Oc1ccccc1 | 0.937 | 1 | 0.993 | 0.977 | 0.828 | 0.943 | 0.958 | 1.01 | 0.594 (active) | 0.842 | 0.937 | 0.957 |
| O=C(O)CNCP(=O)(O)O | 1 | 1 | 1 | 1.01 | 1.08 | 1.04 | 0.949 | 1.08 | 1.01 | 1.04 | 0.966 | 1.03 |
| O=c1oc2ccccc2c(O)c1C(CC(O)c1ccc(-c2ccc(Br)cc2)cc1)c1ccccc1 (stereo not given) | 0.923 | 1 | 0.97 | 0.883 | 0.936 | 0.801 | 0.838 | 0.167 (active) | 0.516 (active) | 0.25 (active) | 0.654 (active) | 0.553 (active) |
| Clc1cc(Cl)c(Cl)c(Cl)c1 | 0.984 | 0.961 | 0.982 | 1.05 | 0.957 | 0.918 | 0.949 | 1.08 | 0.953 | 0.941 | 0.91 | 0.968 |
| CCOP(=O)(OCC)O/C(=C/Br)c1ccc(Cl)cc1Cl | 1.01 | 0.976 | 0.973 | 1.04 | 0.996 | 0.976 | 0.996 | 1.02 | 0.547 (active) | 0.898 | 0.995 | 0.975 |
| COC(=O)c1ccccc1S(=O)(=O)NC(=O)Nc1nc(C)nc(OC)n1 | 0.975 | 0.963 | 0.958 | 1.05 | 0.913 | 0.934 | 0.933 | 1.07 | 0.977 | 0.962 | 0.978 | 0.935 |
| Nc1cc(Cl)cc(Cl)c1 | 1.01 | 1.03 | 1.06 | 1.04 | 1.13 | 0.944 | 1 | 0.893 | 1 | 1.04 | 1.07 | 1.01 |
| Fc1ccc(Oc2ccnc3cc(Cl)cc(Cl)c23)cc1 | 0.969 | 0.977 | 0.97 | 0.845 | 0.921 | 0.984 | 0.672 | 1 | 0.966 | 0.876 | 1.02 | 0.956 |
| CC(C)(C)C(O)C(Oc1ccc(Cl)cc1)n1cncn1 (stereo not given) | 0.998 | 1.01 | 1.02 | 0.97 | 1.07 | 1.02 | 1.04 | 1.03 | 1.02 | 0.998 | 1.03 | 1.03 |
| C[C@@H]1C[C@@H]([C@H](O)CC2CC(=O)NC(=O)C2)C(=O)[C@@H](C)C1 | 1.03 | 1.01 | 1.02 | 0.992 | 1.12 | 0.936 | 1.06 | 1.02 | 0.985 | 1.03 | 0.987 | 1.03 |
| CC(C)N(C(=O)COc1nnc(C(F)(F)F)s1)c1ccc(F)cc1 | 0.988 | 1.03 | 1.01 | 1.1 | 1.05 | 1.04 | 1.02 | 1 | 0.937 | 0.986 | 1.01 | 0.949 |
| COC(=O)C(C)(Cl)Cl | 0.987 | 0.977 | 1.02 | 0.934 | 1.03 | 1.18 | 1.03 | 0.956 | 1.05 | 1.04 | 1.12 | 0.979 |
| CCOCN(C(=O)CCl)c1c(C)cccc1CC | 1.01 | 1 | 1.04 | 0.983 | 1.04 | 1.03 | 1.05 | 1.01 | 1.03 | 0.974 | 1.01 | 1 |
| C#CCOc1ccc(CCNC(=O)C(OCC#C)c2ccc(Cl)cc2)cc1OC (stereo not given) | 0.992 | 1.01 | 0.996 | 1.04 | 0.943 | 0.926 | 0.98 | 1.03 | 0.689 (active) | 0.948 | 0.959 | 0.984 |
| COC(=O)COc1ccc(Cl)cc1Cl | 0.98 | 0.968 | 0.968 | 1.21 | 0.946 | 0.915 | 1.04 | 1.14 | 0.931 | 0.964 | 0.943 | 0.937 |
| CO/C=C(/C(=O)OC)c1ccccc1Oc1cc(Oc2ccccc2C#N)ncn1 | 0.964 | 0.991 | 0.976 | 0.948 | 0.969 | 0.908 | 1.06 | 0.959 | 0.9 | 0.955 | 0.961 | 0.991 |
| CCOP(=S)(OCC)Oc1ccc(Cl)cc1Cl | 1.03 | 1.01 | 1.02 | 0.953 | 1.03 | 1 | 1.07 | 1.02 | 1.05 | 0.997 | 1.05 | 1.04 |
